Measured values as given in PubChem BioAssay (NCI).
The panel holds about 79,000 compounds, 15% with a hit somewhere; the sample as a whole holds those more often. Cut-off read from the data, not from the text of the source: active = growth inhibition above about 70%; inactive = the rest.

Tests used:
[1] = NCI Yeast Anticancer Drug Screen. Data for the rad50 strain (AID 155);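 note: 0% = growth of vehicle-only cultures of the same strain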; conditions: S. cerevisiae rad50 strain growth inhibition; at 50.0 µM; active compounds read high
Outline: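 Relative growth inhibition (compound vs vehicle) was measured in yeast with a defined repair-gene alteration.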

[2] = NCI Yeast Anticancer Drug Screen. Data for the mec2-1 strain (AID 157); conditions: S. cerevisiae mec2-1 strain, at 50.0 µM, active compounds read high
Outline: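 Compounds were applied to mec2-1 yeast cells. Their growth was then compared with that of vehicle-treated cultures to give growth inhibition.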

[3] = NCI Yeast Anticancer Drug Screen. Data for the sgs1 mgt1 strain (AID 161);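 note: 0% = growth of cultures given vehicle only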; conditions: S. cerevisiae sgs1 mgt1 strain, at 50.0 µM, active compounds read high
Outline: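 Percent growth inhibition was derived by comparing compound-exposed mutant yeast with vehicle-exposed cultures. The strain carries alterations in DNA damage repair.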

[4] = NCI Yeast Anticancer Drug Screen. Data for the cln2 rad14 strain (AID 165);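 note: 0% = growth equal to vehicle treated cultures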; conditions: S. cerevisiae cln2 rad14 strain, at 50.0 µM, active compounds read high
Outline: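 Strain: cln2 rad14 yeast, altered in cell cycle control and DNA damage repair. Read-out: growth inhibition vs vehicle.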

[5] = NCI Yeast Anticancer Drug Screen. Data for the bub3 strain (AID 167); conditions: S. cerevisiae bub3 mutant strain, at 50.0 µM, active compounds read high
Outline: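 Screening used yeast with an engineered genetic alteration affecting cell cycle control. Compound-exposed cultures were compared with vehicle cultures, and reduced growth was taken as inhibition.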

[6] = NCI Yeast Anticancer Drug Screen. Data for the mlh1 rad18 strain (AID 175); conditions: S. cerevisiae mlh1 rad18 strain growth inhibition; at 50.0 µM; active compounds read high
Outline: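 A repair-deficient yeast strain is exposed to test compound, and growth is scored relative to vehicle-treated controls.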

Measured: growth inhibition

CC1C(=O)CCC2C1(C)CCC1C2(C)CCC2(C)C3CC(C)(C)CCC3(C)CCC12C (stereo unspecified)
inactive: [1] 18.4% | [2] -9.05% | [3] 17.4% | [4] 9.2% | [5] 22.9% | [6] 16.8%

N=C(N)n1[nH]c2c(c1=O)CCCC2
inactive: [1] 5.6% | [2] 6.75% | [3] -12.1% | [4] 6.25% | [5] 2.85% | [6] -19.4%

CN(C)CCNc1cccc2oc3ccc(O)cc3c(=O)c12
inactive: [1] 8.2% | [2] -4.95% | [3] 9.55% | [4] -2.3% | [5] -4.95% | [6] 7.4%

CC(C)=CCNC(N)=O
inactive: [1] 4.95% | [2] -3.8% | [3] -10.5% | [4] 11% | [5] 7.4% | [6] 2.15%

CCC(C)C(C)O (stereo unspecified)
inactive: [1] -7.05% | [2] -53% | [3] 2.9% | [4] 14.5% | [5] -12.8% | [6] 0.1%

COC(=O)[C@H]1[C@H]2C[C@@H]3c4[nH]c5cc(OC)ccc5c4CCN3C[C@H]2C[C@@H](OC(=O)c2cc(OC)c(OC)c(OC)c2)[C@@H]1OC
inactive: [1] 16.5% | [2] -14.2% | [3] -8.9% | [4] -3.65% | [5] 25.7% | [6] 12.8%

Cc1ccc(C)c(NC(=O)C(=O)C(C(=O)c2ccc3ccccc3c2)C2OC(=O)c3ccccc32)c1 (stereo unspecified)
inactive: [1] 23.9% | [2] 15.8% | [3] 35.9% | [4] 23.5% | [5] 4.15% | [6] 13.7%

Cc1ccc(-n2c(C)nc3c(c(C)c(C)n3-c3ccccc3)c2=N)cc1
inactive: [1] 4.1% | [2] -0.75% | [3] 4.75% | [4] -19% | [5] 15.4% | [6] 6.65%

O=C(CCn1[nH]c(=O)c(Cl)c(Cl)c1=O)NNC(=O)C[n+]1ccccc1
inactive: [1] -4.2% | [2] -8.9% | [3] -28.3% | [4] 34.2% | [5] -7.05% | [6] -25.1%

O=C(O)c1cc(=O)c2c([nH]c3ccccc32)s1
inactive: [1] -4.9% | [2] -18.7% | [3] -14.6% | [4] 5.25% | [5] -14.3% | [6] 13.3%

Nc1c(S(=O)(=O)O)cc(Nc2cccc(S(N)(=O)=O)c2)c2c1C(=O)c1ccccc1C2=O
inactive: [1] 5.05% | [2] 1.1% | [3] -42.4% | [4] -7.65% | [5] -17.1% | [6] 24.6%

O=C1c2ccccc2C(O)(c2ccccc2)c2ccccc21
inactive: [1] 13.4% | [2] 20.6% | [3] 13.8% | [4] -21.6% | [5] 13.4% | [6] 0.35%

CC(=O)O[C@H]1CCN2C(=O)C=CC(OCc3ccccc3)C12 (stereo partly specified)
inactive: [1] 3.8% | [2] -15.3% | [3] 11.1% | [4] 13.2% | [5] -5.95% | [6] 3.6%

CC(O)CCNc1nnc2c3ccccc3n(C)c2n1 (stereo unspecified)
inactive: [1] 5.95% | [2] 0.65% | [3] 0.1% | [4] 44.2% | [5] 5.3% | [6] -16.2%

CCC(COC(=O)CC[C@@H](NC(=O)C(C)NC(=O)C(C)OC1C(O)C(CO)OC(OCc2ccccc2)C1NC(C)=O)C(N)=O)NC1c2ccccc2Nc2cccc([N+](=O)[O-])c21 (stereo partly specified)
inactive: [1] 5.65% | [2] -9.7% | [3] -13.8% | [4] 6.4% | [5] -17.9% | [6] -10.7%

CC(=O)CC(=O)OC(C)OC(=O)CC(C)=O
inactive: [1] -2.1% | [2] -13.4% | [3] -11.4% | [4] -2.5% | [5] -0.7% | [6] 0.25%

CC1CNC(=O)NC1=O.O.O.[NH2-].[NH2-].[Pt+4] (stereo unspecified)
inactive: [1] 7.55% | [2] 11.2% | [3] -0.75% | [4] -51% | [5] -5.95% | [6] -5.85%

Cc1ccc2cc(C)c(C)cc2c1
inactive: [1] 30.6% | [2] -3.35% | [3] -10.8% | [4] 16.1% | [5] -2.6% | [6] 12.8%

COc1ccc(C2=NNC(=O)OC2c2ccccc2)cc1 (stereo unspecified)
inactive: [1] 29.1% | [2] 16.9% | [3] 28.2% | [4] -29.6% | [5] 26.3% | [6] 28.9%

CC(=O)c1cccc(NC(=O)Oc2ccc(Cl)cc2Cl)c1
inactive: [1] 4.55% | [2] 17.9% | [3] 3.25% | [4] 1% | [5] 11.3% | [6] 4.3%

CC(=O)CCCC(=O)O
inactive: [1] 10.5% | [2] 1.25% | [3] -24.5% | [4] -11.9% | [5] 0.45% | [6] 10.2%

O=C(Nc1ccc(C(=O)CCl)cc1)Nc1ccc(C(=O)CCl)cc1
inactive: [1] 8.65% | [2] 14.1% | [3] 20.2% | [4] 0.35% | [5] 12.9% | [6] 14.6%

CCC(/C=C/c1ccccc1)=N\NC(=O)c1ccc(C)cc1
inactive: [1] 9.4% | [2] 10.7% | [3] 11.7% | [4] -4.05% | [5] 15.5% | [6] 5.25%

CCC(=O)CCN(CC)CC
inactive: [1] -39.6% | [2] -33.3% | [3] -55.8% | [4] -5% | [5] -35.3% | [6] -40.4%

CSc1nc(NC2OC(CO)C(O)C(O)C2O)c(C=O)c(=O)n1C (stereo unspecified)
inactive: [1] 10% | [2] -0.8% | [3] 10.3% | [4] 4% | [5] 2.45% | [6] 7.75%

O/N=C1\CCCC\C1=N/O
inactive: [1] 6.55% | [2] -9.8% | [3] -8.35% | [4] -3.1% | [5] 8.95% | [6] -4.25%

CC1(C#N)CCCC(c2ccccc2)(c2ccccc2)C1=O (stereo unspecified)
inactive: [1] 43.2% | [2] 40.5% | [3] 49.2% | [4] -9.25% | [5] 23.9% | [6] 34.5%

O=C1OC2=C(CCCC2)C(N2CCCCC2)C12SCCCS2 (stereo unspecified)
inactive: [1] 3.65% | [2] 14.4% | [3] -6.75% | [4] 11.4% | [5] 5% | [6] 2.55%

CCC(C)(C(=O)O)c1ccccc1 (stereo unspecified)
inactive: [1] 4.1% | [2] -5.85% | [3] -3.95% | [4] -15.1% | [5] -42.5% | [6] 15.7%

Cn1c(=O)c2[nH]c(=O)n(C)c2n(C)c1=O
inactive: [1] -5.35% | [2] 2.25% | [3] 12.6% | [4] -9.55% | [5] 16.5% | [6] 16.1%

CC(C)c1ccc(/C=C2\C=Nc3ccccc32)cc1
inactive: [1] 15.8% | [2] 11.7% | [3] 28.9% | [4] 5.2% | [5] 50.7% | [6] 20.6%

O=C(O)c1cccc(Cl)c1-c1c(Cl)cccc1C(=O)O
inactive: [1] 4.65% | [2] -0.95% | [3] 17.8% | [4] 11.8% | [5] 17.3% | [6] -8.45%

O=C(CCBr)OCCOc1ccccc1
inactive: [1] 1.55% | [2] -3.6% | [3] 4.2% | [4] -39.8% | [5] 4.95% | [6] 2.7%

O=C1c2ccccc2C(=O)c2c(Cl)cccc21
inactive: [1] 56.6% | [2] 4.7% | [3] -19.2% | [4] -39.5% | [5] -9.35% | [6] 7.35%

CN(C)c1ccc(/C=N\NC(=S)NN2CCN(NC(=S)N/N=C\c3ccc(N(C)C)cc3)CC2)cc1
inactive: [1] 30.2% | [2] 11.1% | [3] 5.2% | [4] 4.85% | [5] 1.55% | [6] 27.8%

COc1ccc(OC)c(C(=O)c2cccc(C(=O)c3cc(OC)ccc3OC)n2)c1
inactive: [1] 20.9% | [2] 6.25% | [3] 42.5% | [4] -21.8% | [5] -30.4% | [6] 20.6%

CCOP(=O)(OCC)C(C)(CC)NC1=NC(C(F)(F)F)(C(F)(F)F)NC(=O)N1 (stereo unspecified)
inactive: [1] -2.2% | [2] -10.2% | [3] -3.3% | [4] 1% | [5] -0.5% | [6] -0.15%

CC1=NS(=O)(=O)c2ccccc2N1
inactive: [1] 0.3% | [2] -4.4% | [3] 4.75% | [4] 15.9% | [5] 4.45% | [6] 10.2%

O=C(O)C1C(CCl)=C1CCl
inactive: [1] -15.8% | [2] 20.7% | [3] 2.35% | [4] -11.3% | [5] 4.7% | [6] -2.9%

COc1ccc(/C=C/C(=O)c2c(-c3ccccc3)nn(C)c(=O)c2N2CCCC2)cc1
inactive: [1] -23.8% | [2] -20.3% | [3] -33.2% | [4] -24.4% | [5] -11.2% | [6] -34.1%

CN(CC(C)(C)C(O)c1ccccc1)C(=O)c1ccccc1 (stereo unspecified)
inactive: [1] 0.95% | [2] -5.7% | [3] 12.7% | [4] 20.7% | [5] 8.2% | [6] 12.6%
